From PubChem BioAssay
Hits are enriched below; roughly 18% of the tested compounds scored in any of these assays.
TDP1 cell noCPT – qHTS for Inhibitors of human tyrosyl-DNA phosphodiesterase 1 (TDP1): qHTS in cells in absence of CPT; DT40 Tdp1-/- hTDP1 cells, no CPT, ATP luminescence, 48 h; 420,000 tested, 15% active; Potency, µM (titrated, usually from 46.2 µM), actives largely listed as inhibitors; note: nearly all actives have a fitted effect of over 55% in size
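Growth of hTDP1-complemented DT40 Tdp1-knockout cells is measured by ATP luminescence after at least 48 hr compound exposure at 37 °C, with DMSO substituting for the 20 nM CPT used in the parallel screen.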
IL1B secr inh – qHTS for Inhibitors of Inflammasome Signaling: IL-1-beta AlphaLISA Primary Screen | THP-1 LPS/ATP IL-1B secretion, AlphaLISA, 16 h; active compounds read low | activity change, % at 57.5 µM | 360,000 tested, 4.7% active; in the data active = activity change below about -50%; inconclusive = mostly about -30% to -49%
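Secreted IL-1B measured by AlphaLISA bead assay after 16 h compound exposure of THP-1 cells; compounds (final up to 57.5 uM) added 1 h before LPS (250 ng/mL) and ATP (1.25 mM) stimulation; lower signal means less secretion.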
Gal4-VP16 FLuc – VP16 counterscreen qHTS for inhibitors of ROR gamma transcriptional activity; Drosophila S2 Gal4-VP16 UAS-luciferase, luminescence, 20 h; Potency, µM (doses to about 53.6 µM), usual class: inhibitors; 310,000 tested, 3.5% active;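 note: Gal4-VP16 expression switched on by copper sulfate through the metallothionein promoter; nearly all actives have a fitted effect of over 50% in size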
TDP1 cell CPT – qHTS for Inhibitors of human tyrosyl-DNA phosphodiesterase 1 (TDP1): qHTS in cells in presence of CPT | chicken DT40 Tdp1-/-;hTDP1 cells + 20 nM CPT, ATP luminescence, 48 h | Potency, µM (doses to about 46.2 µM), usual class: inhibitors | 420,000 tested, 12% active | AID 686979, 2013; note: nearly all actives have a fitted effect of over 55% in size
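Chicken DT40 Tdp1-/- cells stably complemented with human TDP1 were seeded at 400 cells/well in medium containing 20 nM camptothecin, exposed to pin-transferred compounds, and grown at 37 °C for at least 48 hr. Viability was read as ATP luminescence.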
LDHA block – qHTS assay for inhibitors of human lactate dehydrogenase. activity change, % (values are at about 110 or 230 µM). AID 1347041, 2019. 480,000 tested, 0.15% active. purified LDHA, NADH/diaphorase-resazurin fluorescence; active compounds read low. L-lactate dehydrogenase A chain (Homo sapiens), P00338; in the data active = activity change below about -30%; inconclusive = mostly about -25% to -30%
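Human LDH5 (2 nM) was incubated with 0.06 mM NADH and 0.2 mM pyruvate for 5 min at room temperature in Tris pH 7.4. Remaining NADH was coupled through diaphorase/resazurin, and resorufin fluorescence was read at 0 and 20 min.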
RORgamma inh – qHTS for inhibitors of ROR gamma transcriptional activity | Nuclear receptor ROR-gamma (Mus musculus), P51450 | Drosophila S2 Gal4-RORgamma UAS-luciferase reporter, 20 h | Potency, µM (top dose mostly 53.6 µM), usual class: inhibitors | 310,000 tested, 5.4% active | AID 2551, 2010; note: nearly all actives have a fitted effect of over 60% in size
Target sequence (P51450 whole entry, looked up, the tested form may be a part): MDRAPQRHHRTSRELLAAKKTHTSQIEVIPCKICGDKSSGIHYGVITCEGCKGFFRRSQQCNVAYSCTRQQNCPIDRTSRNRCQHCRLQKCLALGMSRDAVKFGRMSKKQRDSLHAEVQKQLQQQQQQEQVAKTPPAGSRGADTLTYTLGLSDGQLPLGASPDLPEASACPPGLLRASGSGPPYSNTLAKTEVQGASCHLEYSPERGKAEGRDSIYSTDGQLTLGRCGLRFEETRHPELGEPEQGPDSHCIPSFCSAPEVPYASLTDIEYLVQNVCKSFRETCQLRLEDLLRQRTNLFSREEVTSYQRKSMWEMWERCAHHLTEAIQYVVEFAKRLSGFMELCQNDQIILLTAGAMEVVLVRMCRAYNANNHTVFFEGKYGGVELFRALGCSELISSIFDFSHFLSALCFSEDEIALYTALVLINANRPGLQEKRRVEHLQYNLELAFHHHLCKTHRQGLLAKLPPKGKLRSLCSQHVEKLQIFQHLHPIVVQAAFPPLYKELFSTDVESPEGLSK
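Luminescence from a UAS-regulated Photinus luciferase reporter in stably transfected Drosophila Schneider cells is measured; decreased signal marks ROR gamma inhibition. Fusion expression is induced by 700 uM copper sulfate for 20 hr.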
Large screens that a line does not name were inactive. Unless noted, calls come from the whole dose curve; as a rule, active = well fitted curve in the direction sought with a large enough effect; inconclusive = small, poorly fitted or top-dose-only effect, or another doubt; inactive = no such curve, though single readings can be large; an effect the other way counts as inactive or inconclusive.

O=C(Nc1ccccc1N1CCCCC1)c1ccc([N+](=O)[O-])o1	TDP1 cell noCPT 16.4µM, IL1B secr inh inconclusive, TDP1 cell CPT 20.6µM (no result: Gal4-VP16 FLuc, RORgamma inh)
CCOP(=O)(OCC)c1nc(-c2ccc(Cl)cc2)oc1NCc1ccco1	none (no result: TDP1 cell noCPT, IL1B secr inh, Gal4-VP16 FLuc, TDP1 cell CPT, RORgamma inh)
CC(=O)N1N=C(c2ccc3ccccc3c2)OC12CCCC2	TDP1 cell noCPT inconclusive, TDP1 cell CPT 21µM
CC(C)(C)c1ccc(/C=C2/C(=O)c3ccccc3OC2c2ccccc2)cc1 (stereo not drawn)	none (no result: TDP1 cell noCPT, IL1B secr inh, Gal4-VP16 FLuc, TDP1 cell CPT, RORgamma inh)
S=C(NCCNC(=S)Nc1ccccc1Cl)Nc1ccccc1Cl	TDP1 cell noCPT inconclusive, IL1B secr inh inconclusive, RORgamma inh inconclusive
O=C(COc1ccccc1Br)c1ccc2c(c1)OCO2	none (no result: Gal4-VP16 FLuc, RORgamma inh)
CC(=O)C(C(C)=O)C1(O)C(=O)c2ccccc2C1=O	TDP1 cell noCPT 23µM, TDP1 cell CPT 26µM
CCOc1ccc2nc(NC(=O)c3ccc(C)o3)sc2c1	TDP1 cell noCPT 18µM, TDP1 cell CPT inconclusive (no result: Gal4-VP16 FLuc, RORgamma inh)
COc1ccc(-c2cc(C(F)(F)F)nc(SCCC(=O)N3CCCC3)n2)cc1	TDP1 cell noCPT inconclusive, IL1B secr inh -52, TDP1 cell CPT inconclusive
Cc1noc(C)c1COc1ccc(C(=O)NCc2cccs2)cc1	IL1B secr inh -99 (no result: Gal4-VP16 FLuc, RORgamma inh)
CC(C)CNC(=O)C1CCN(c2ncnc3sc4c(c23)CCCC4)CC1	none (no result: TDP1 cell noCPT, IL1B secr inh, Gal4-VP16 FLuc, TDP1 cell CPT, RORgamma inh)
CCc1cccc(NC(=O)Cn2c(=O)n3nc(-c4cccc(F)c4)nc3c3ccccc32)c1	TDP1 cell noCPT 4.61µM, TDP1 cell CPT 3.66µM (no result: IL1B secr inh, Gal4-VP16 FLuc, RORgamma inh)
COCCNc1nc(-c2ccccc2C)nc2ccccc12	TDP1 cell noCPT 18.4µM, TDP1 cell CPT inconclusive (no result: IL1B secr inh, LDHA block)
CONC(=O)c1ccc2c(c1)NC(=O)CS2	none (no result: TDP1 cell noCPT, IL1B secr inh, Gal4-VP16 FLuc, TDP1 cell CPT, RORgamma inh)
CCCOc1ccccc1C(=O)Nc1ccc(OCCC)c2ncccc12	none (no result: TDP1 cell noCPT, IL1B secr inh, Gal4-VP16 FLuc, TDP1 cell CPT, RORgamma inh)
O=C(CCC1NC(=O)N(CCc2c[nH]c3ccc(F)cc23)C1=O)Nc1ccccc1 (stereo not drawn)	none (no result: TDP1 cell noCPT, IL1B secr inh, Gal4-VP16 FLuc, TDP1 cell CPT, RORgamma inh)
Cc1ccc(C2CCN(C(=O)Nc3ccccc3)C2)cc1 (stereo not drawn)	none
COC(=O)c1ccc(CNC(=O)COC(=O)c2cc3ccccc3oc2=O)cc1	none (no result: TDP1 cell noCPT, IL1B secr inh, Gal4-VP16 FLuc, TDP1 cell CPT, RORgamma inh)
C=CCN(Cc1ccc(OC)cc1)C(=O)Cc1nn(C)c(=O)c2ccccc12	none (no result: TDP1 cell noCPT, IL1B secr inh, Gal4-VP16 FLuc, TDP1 cell CPT, RORgamma inh)
Cc1ccc(C(=O)NCc2ccc(N(C)C)cc2)cc1NC(=O)c1nsc2ccccc12	TDP1 cell noCPT 16µM, TDP1 cell CPT inconclusive (no result: IL1B secr inh, Gal4-VP16 FLuc, RORgamma inh)
CCOC(=O)c1c(NC(=O)CN2C(=O)NC(C)(c3ccc(OC(F)F)cc3)C2=O)sc(C)c1C (stereo not drawn)	TDP1 cell noCPT 16.4µM, IL1B secr inh inconclusive, TDP1 cell CPT 20.6µM
Cc1ccc(CN(C)C(=O)c2ccc3ncsc3c2)o1	none (no result: TDP1 cell noCPT, IL1B secr inh, Gal4-VP16 FLuc, TDP1 cell CPT, RORgamma inh)
CN(C)S(=O)(=O)c1ccc(NCC2COc3ccccc3O2)c([N+](=O)[O-])c1 (stereo not drawn)	TDP1 cell noCPT 23.1µM, TDP1 cell CPT 16.4µM, RORgamma inh inconclusive
Nc1cccc(C(=O)OCC(=O)Nc2cccc3c2C(=O)c2ccccc2C3=O)c1	TDP1 cell noCPT 12µM, Gal4-VP16 FLuc inconclusive, TDP1 cell CPT inconclusive
COc1ccc([C@H]2CC(=O)C=C(c3cc(Br)ccc3OC)C2)cc1	TDP1 cell noCPT 16.4µM, TDP1 cell CPT 18.4µM (no result: Gal4-VP16 FLuc, RORgamma inh)
COc1ccccc1N1CCN(C(=O)CCNS(=O)(=O)c2ccc3c(c2)CCN3C(=O)C2CC2)CC1	TDP1 cell noCPT 23µM, TDP1 cell CPT 16µM (no result: IL1B secr inh, Gal4-VP16 FLuc, RORgamma inh)
CCN(c1ccc(-c2csc(C)n2)cc1)S(C)(=O)=O	none (no result: TDP1 cell noCPT, IL1B secr inh, Gal4-VP16 FLuc, TDP1 cell CPT, RORgamma inh)
